Source: PubChem BioAssay (National Center for Advancing Translational Sciences (NCATS))
MmCpn inh: inhibitors of Methanococcus maripaludis chaperonin TRiC (MmCpn); purified Mm-Cpn ATPase, ADP Transcreener TR-FRET; 330,000 tested, 0.031% active; Potency, µM (series often up to 76.9 µM), for the others: at the top dose activity, negative = inhibition, actives largely listed as inhibitors; AID 504842; note: % is set by controls: 0 for no effect and ±100 for the full control effect; nearly all actives have a fitted effect of over 80% in size
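25 nM Mm-CPN + cpd, 10 min 37°C; + 10 uM ATP, 30 min 37°C; buffer 30 mM Tris pH 7.4, 100 mM KCl, 5 mM MgCl2, 1 mM DTT; Transcreener ADP HTRF detection 30 min RT.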
Abeta rescue: A-beta toxicity reversal in yeast; yeast expressing A-beta42, growth rescue, OD600, 48 h; response scale: 0% DMSO, 100% iron-clioquinol control; Potency, µM (titrated, usually from 46.1 µM), usual class: activators; 410,000 tested, 0.063% active; AID 1347071; note: nearly all actives have a fitted effect of over 55% in size
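Yeast growth medium received pinned compounds, then yeast cells expressing toxic A-beta were added; plates incubated at 30 C for 48 hr. Growth read as absorbance at 600 nm, normalized to DMSO and equimolar FeCl3 plus clioquinol controls.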
aSyn yeast inh: rescues yeast growth from alpha-synuclein toxicity; Yeast expressing alpha-synuclein, growth rescue, BacTiter-Glo, 24 h; Potency, µM (doses to about 46.1 µM), for inactives: at the top dose growth rescue (activation), actives largely listed as activators; 370,000 tested, 0.14% active; note: % of control where 0% means no effect; nearly all actives have a fitted effect of over 65% in size
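Galactose-induced alpha-syn yeast (OD600=0.02, raffinose-pregrown) + pinned cpd, 24 hr, 30 deg C; growth by BacTiter-Glo luminescence. Growth restoration scores as activation.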
FUS suppressor: FUS proteinopathy suppression in yeast. S. cerevisiae FUS-expressing, growth rescue, OD600, 24 h. Potency, µM (series often up to 76.6 µM), actives largely listed as activators. 390,000 tested, 0.24% active. AID 1347120;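 note: plate controls were DMSO vehicle for no effect and reference control for full effect; nearly all actives have a fitted effect of over 55% in size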
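S. cerevisiae expressing FUS from galactose induction served as the toxicity model. Growth after 24hr at 30C, read as absorbance at 600 nm, indicates suppression of toxicity; compounds dosed at several concentrations.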
TDP43 rescue: inhibitors of TDP-43 toxicity in yeast | TDP-43 expressing yeast growth rescue, BacTiter-Glo, 24 h | Potency, µM (series often up to 46.1 µM), inactives show at the top dose growth rescue (activation), usual class: activators | 410,000 tested, 1.8% active; note: % of control where 0% means no effect; nearly all actives have a fitted effect of over 50% in size
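Growth rescue of TDP-43-toxic yeast measured as ATP luminescence (BacTiter-Glo). Cells grown to mid-log in raffinose, induced in galactose at OD600=0.02, exposed to compound 24 hr at 30 deg C.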
ClpP mod: qHTS Assay for Activators of ClpP; ATP-dependent Clp protease proteolytic subunit (Bacillus subtilis (strain 168)), P80244; purified B. subtilis ClpP, FRET peptide cleavage, 20 min; Potency, µM (top dose mostly 57.5 µM), for the others: at the highest dose activity change, negative = active; 340,000 tested, 1.9% active; AID 651965, 2013; active = well fitted falling curve with a large enough effect; inconclusive = small, poorly fitted or top-dose-only effect; inactive = no such curve, though single readings can be large or run the other way; note: the source files actives as falling curves though it sought activators and does not explain the sign; nearly all actives have a fitted effect of over 65% in size
Target sequence (P80244 whole entry, looked up): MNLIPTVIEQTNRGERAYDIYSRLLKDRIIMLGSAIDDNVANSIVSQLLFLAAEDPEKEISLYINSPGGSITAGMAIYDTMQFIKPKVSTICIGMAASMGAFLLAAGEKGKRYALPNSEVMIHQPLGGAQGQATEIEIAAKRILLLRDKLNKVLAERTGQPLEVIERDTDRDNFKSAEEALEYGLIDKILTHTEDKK
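Purified B. subtilis ClpP, 10 microg/mL final in Tris/HCl pH8 with KCl, BSA, glycerol and Tween-20, cleaved an Abz/nitrotyrosine-quenched decapeptide. Fluorescence (ex 320, em 430) was read at 0 and 20 min at room temperature. Delta was normalized to 5.8 microM ADEP and DMSO/no-enzyme controls.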
* hit, by the source's call; [ ] = another dose, or the depositor's remark. In the library only some 3.6% were active in any assay of this set; here they are far more common. Unless noted, calls come from the whole dose curve; as a rule, active = well fitted curve in the direction sought with a large enough effect; inconclusive = small, poorly fitted or top-dose-only effect, or another doubt; inactive = no such curve, though single readings can be large; an effect the other way counts as inactive or inconclusive. Potency is the fitted concentration of half-maximal effect.

Results for N#Cc1ccccc1-c1csc(N2CCC(C(N)=O)CC2)n1 ?
MmCpn inh: -3%

Results for COc1ccccc1CNc1ccccc1F ?
MmCpn inh: -1%; Abeta rescue: inactive; aSyn yeast inh: 5%; FUS suppressor: inactive; TDP43 rescue: 16%

How did COc1cccc(CNC(=O)c2ccc3nc(N4CCCCC4)sc3c2)c1OC do in these assays?
Abeta rescue: inactive; FUS suppressor: inactive; TDP43 rescue: 17%; ClpP mod: inconclusive

Results for O=c1[nH]nc(CNc2ccc(OC(F)(F)F)cc2)c2ccccc12 ?
MmCpn inh: -6%; Abeta rescue: inactive; aSyn yeast inh: -5%; FUS suppressor: inactive; TDP43 rescue: 14µM*; ClpP mod: 0%

How did CC(C)c1ccc2nc(NC(=O)C3CC3)sc2c1 do in these assays?
MmCpn inh: 2%; Abeta rescue: inactive; aSyn yeast inh: -15%; FUS suppressor: inactive; TDP43 rescue: 22µM*; ClpP mod: -1%

What do the screens show for `Cc1c(C)c2cc(Cl)c(O)c(CN3CCCC(C)C3)c2oc1=O` (centres undefined)?
MmCpn inh: -13%; Abeta rescue: inactive; aSyn yeast inh: -1%; FUS suppressor: inactive; TDP43 rescue: 1%; ClpP mod: 6.3µM*

Results for COc1ccc(NC(=O)Cn2c(=O)oc3cc(S(=O)(=O)N4CCCCCC4)ccc32)cc1OC ?
Abeta rescue: inactive; FUS suppressor: inactive; TDP43 rescue: 15%; ClpP mod: 1%

How did COc1cccc(CNC(=O)c2ccc(Cn3c(SCc4ccccc4)nc4cccnc43)cc2)c1 do in these assays?
Abeta rescue: inactive; FUS suppressor: inactive; TDP43 rescue: -14%; ClpP mod: 4%

How did Cc1cc(-c2nc(-c3ccncc3)no2)ccc1[N+](=O)[O-] do in these assays?
MmCpn inh: -1%; Abeta rescue: inactive; aSyn yeast inh: -3%; FUS suppressor: inactive; TDP43 rescue: 11µM*; ClpP mod: 0%

Results for O=C(NCC1CCCO1)C(c1ccc(F)cc1)N(CC1CCCO1)C(=O)c1ccc(-c2ccccc2)[nH]1 (centres undefined) ?
MmCpn inh: -9%; Abeta rescue: inactive; aSyn yeast inh: -9%; FUS suppressor: inactive; TDP43 rescue: 7%; ClpP mod: -5%

What do the screens show for `COc1cccc(CNC(=O)CSc2nc3ccccc3nc2Cc2ccc(C)cc2)c1OC`?
Abeta rescue: inactive; FUS suppressor: inactive; TDP43 rescue: 16%; ClpP mod: 0%

What do the screens show for `Cc1cc(C2=CC(=O)C[C@H](c3ccc(F)cc3)C2)ccc1F`?
Abeta rescue: inactive; aSyn yeast inh: 8%; FUS suppressor: inactive; TDP43 rescue: 22µM*; ClpP mod: -2%

Results for CCc1ccccc1NS(=O)(=O)c1ccc(-c2coc(C)n2)cc1 ?
Abeta rescue: inactive; aSyn yeast inh: 0%; FUS suppressor: inactive; TDP43 rescue: 13µM*; ClpP mod: -4%

How did O=C(COC(=O)c1ccc([N+](=O)[O-])o1)Nc1ccc(F)cc1 do in these assays?
MmCpn inh: 1%; Abeta rescue: inactive; aSyn yeast inh: -7%; FUS suppressor: inactive; TDP43 rescue: 16µM*; ClpP mod: 0%

Results for CCC(=O)N(c1ccccc1)C1CCN(C(=O)C(Cc2ccccc2)NC(C)=O)CC1 (centres undefined) ?
FUS suppressor: inactive

What do the screens show for `Clc1ccccc1Nc1nc(-c2ccncc2)nc2ccccc12`?
MmCpn inh: 0%; Abeta rescue: inactive; aSyn yeast inh: 1%; FUS suppressor: inactive; TDP43 rescue: 35µM*; ClpP mod: -10%

Results for COc1ccc(C(O)c2nc(-c3ccc(F)cc3OC)cs2)cc1 (centres undefined) ?
Abeta rescue: inconclusive; aSyn yeast inh: 0%; FUS suppressor: inactive; TDP43 rescue: 22µM*; ClpP mod: -2%

How did CC(C)c1ccc(NC(=O)C(Cc2ccccc2)NS(=O)(=O)c2ccc3c(c2)CCC(=O)N3)cc1 (centres undefined) do in these assays?
Abeta rescue: inactive; FUS suppressor: inactive; TDP43 rescue: -19%; ClpP mod: -2%

How did O=C(c1ccc(-c2ccc(Cl)cc2Cl)o1)N1CCOCC1 do in these assays?
MmCpn inh: inconclusive; Abeta rescue: inactive; aSyn yeast inh: 5%; FUS suppressor: inactive; TDP43 rescue: 18µM*; ClpP mod: -2%

How did COc1ccc(-n2c(=O)c3ccccc3n(Cc3cccc(C)c3)c2=O)cc1 do in these assays?
Abeta rescue: inactive; FUS suppressor: inactive; TDP43 rescue: 2%; ClpP mod: -3%

What do the screens show for `CCOc1ccc(-c2nnc(-c3snc(-c4ccc(F)cc4)c3N=CN(C)C)o2)cc1`?
MmCpn inh: -4%; Abeta rescue: inactive; aSyn yeast inh: -7%; FUS suppressor: inactive; TDP43 rescue: -9%; ClpP mod: 28µM*

What do the screens show for `O=C(NC1CCC1)c1ccc(C#Cc2cccc(F)c2)cn1`?
FUS suppressor: inactive

What do the screens show for `CCCC[C@H]1C2CC(OC(=O)Nc3ccc(C)cc3)C(C2)[C@H]2CCCCN21` (some centres undefined)?
FUS suppressor: inactive

How did CSc1nc2ncc3c(n2n1)CC1c2ccccc2CCN1C3=O (centres undefined) do in these assays?
MmCpn inh: -1%; Abeta rescue: inactive; FUS suppressor: inactive; TDP43 rescue: 16µM*; ClpP mod: 28µM*

Results for COc1ccc(-c2cc(C(F)F)n3ncc(C(=O)N4CCSCC4)c3n2)cc1 ?
MmCpn inh: -1%; Abeta rescue: inactive; aSyn yeast inh: 9%; FUS suppressor: inactive; TDP43 rescue: -14%; ClpP mod: -27%

How did CN(/N=C/c1ccc([N+](=O)[O-])o1)c1ccccc1 do in these assays?
MmCpn inh: -1%; Abeta rescue: inactive; aSyn yeast inh: 6%; FUS suppressor: inactive; TDP43 rescue: 14µM*
